Out of some 350,000 compounds screened, about 31,000 (8.9%) were called active. Inconclusive results (about 15%) are left out. The list comes from a sample in which actives are over-represented; it also holds similar structures and randomly drawn compounds. A number with no mark means an inactive call. Calls follow the shape of the dose curve; as a rule, active = well fitted inhibition curve with a large enough effect; inconclusive = small, poorly fitted or top-dose-only effect; inactive = no such curve, though single readings can be large or run the other way.
What follows are compounds tested against Histone-lysine N-methyltransferase EHMT2 (Homo sapiens) (UniProt Q96KQ7) (assay: qHTS Assay for Inhibitors of Histone Lysine Methyltransferase G9a). Conditions: G9a H3K9 monomethylation, AlphaScreen, 2 h; series mostly up to 59 µM; activity, negative = inhibition: at the top concentration.
Sequence of Histone-lysine N-methyltransferase EHMT2 (Homo sapiens) (Q96KQ7 913-1193 limits assumed): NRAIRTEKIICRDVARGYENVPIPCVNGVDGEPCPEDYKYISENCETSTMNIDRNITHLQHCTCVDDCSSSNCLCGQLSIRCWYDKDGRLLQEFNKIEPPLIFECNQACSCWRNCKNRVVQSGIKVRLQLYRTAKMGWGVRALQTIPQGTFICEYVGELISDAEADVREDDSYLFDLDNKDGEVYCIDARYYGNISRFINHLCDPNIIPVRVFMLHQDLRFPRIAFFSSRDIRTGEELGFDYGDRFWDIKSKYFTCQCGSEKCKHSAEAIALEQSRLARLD
In short: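 Methyltransferase reactions run at room temperature for 2 h (20 nM enzyme, 500 nM biotin-H3K9 peptide, 20 uM SAM) after a 15 min compound preincubation; product detected by AlphaScreen beads and anti-H3K9me1 antibody.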
For `COc1ccc([C@H]2CC(=O)C=C(c3ccc(CO)cc3)C2)cc1`, the “activity, negative = inhibition” value was 11.2% [at 0.501 µM]. `O=C(CCc1nc(CN2CCN(S(=O)(=O)c3ccc(Cl)cc3)CC2)no1)N1CCCCC1` was tested, and the “activity, negative = inhibition” value was -46.7%. For `CN(C)c1ccc(/C=N/NC(=O)c2ccc(Cn3cc(Br)cn3)o2)cc1`, the Potency was 39.8 µM (active). For `COc1cc(C(=O)Nc2ccc(-n3c(C)nc4ccccc4c3=O)cc2)cc(OC)c1OC`, the “activity, negative = inhibition” value was 2.32%. `CCN(CC)S(=O)(=O)c1ccc(N2CCOCC2)c(NC(=O)c2ccc(=O)n(C)n2)c1` was tested, and the “activity, negative = inhibition” value was -4.25% [at 12.7 µM]. With `CCCc1cc(=O)[nH]c2nnc(SCC(=O)Nc3nnc(SCC)s3)n12` the activity, negative = inhibition was -30.1% [at 102 µM]. For `COc1cc(OC)nc(NC(=O)CCl)n1`, the “activity, negative = inhibition” value was -4.48%. With `Cc1noc(/C=C/c2ccco2)c1S(=O)(=O)N1CCC(C(=O)N2CCc3ccccc32)CC1` the Potency was 44.7 µM (active). With `COc1ccccc1-c1nc(N2CCN(C)CC2)c2ccccc2n1` the “activity, negative = inhibition” value was 0.0472% [at 0.501 µM]. `Cc1nc2nc(SCC(=O)NC3CCC(C)CC3)nn2c(C)c1Cc1ccccc1Cl` (stereo unspecified) was tested, and the “activity, negative = inhibition” value was -39.2%. With `COC(=O)c1oc2ccc(Br)cc2c1NC(C)=O` the “activity, negative = inhibition” value was 3.67%. In the case of `COC(=O)c1ccc(NC(=O)c2cc(S(=O)(=O)N3CCC(C)CC3)cn2C)cc1`, the “activity, negative = inhibition” value is reported as 4.49%. Work on `CCOc1cc2[nH]c(=S)n(CCCN3CCCC3=O)c(=O)c2cc1OCC` yielded an activity, negative = inhibition of -45.8% [at 12.7 µM]. `O=C(NCc1ccc(Cl)cc1)C(=O)NCC1CCCN1S(=O)(=O)c1cccs1` (stereo unspecified) showed an activity, negative = inhibition of 1.44% [at 102 µM]. With `O=C(CCc1nnc(Cc2ccc3c(c2)OCO3)o1)NCCc1ccccc1Cl` the “activity, negative = inhibition” value was 27.8% [at 0.501 µM]. With `COC(=O)c1c(NC(=O)C(C)Oc2ccc(Cl)c(C)c2)sc(C)c1C` (stereo unspecified) the “activity, negative = inhibition” value was 3.93%. In the case of `CCOC(=O)c1scc(-c2ccc(C)cc2)c1S(=O)(=O)Nc1cc(C)ccc1C`, the “activity, negative = inhibition” value is reported as -5.5%. For `COc1cccc(Cn2c(SCc3ccc(C(=O)N4CCC(C)CC4)cc3)nc3ccncc32)c1`, the Potency was 1.78 µM (active). With `CC(C)C(C)(C#N)NC(=O)CSc1nc2scc(-c3ccccc3)c2c(=O)[nH]1` (stereo unspecified) the Potency was 28.2 µM (active). In the case of `COc1ccc(Cc2nnc(SCC(=O)Nc3ccc(C)c(C)c3)o2)cc1OC`, the “activity, negative = inhibition” value is reported as -11.7% [at 102 µM]. With `COc1ccc(/C=C/C(=O)Nc2ccc3c(c2)OCCO3)cc1OC` the “activity, negative = inhibition” value was -16.2%. In the case of `COc1ccc(S(=O)(=O)N2CCC(C(=O)NCCC(=O)NCc3cccc(OC)c3)CC2)cc1`, the “activity, negative = inhibition” value is reported as 7.88% [at 102 µM]. `O=C(Nc1cccc2cccnc12)c1cccc2c(Br)cccc12` was tested, and the “activity, negative = inhibition” value was -2.34%. `CCN(CC)CCCNC(=O)c1c(O)c2cc(F)cc3c2n(c1=O)C(C)CC3` (stereo unspecified) was tested, and the “activity, negative = inhibition” value was -70% [at 102 µM]. For `C/C(=N\Nc1cccc(C(=O)O)c1)c1ccc2c(c1)Nc1ccccc1S2`, the Potency was 3.16 µM (active). With `Cc1cccc(N=C2NN=C(c3c[nH]c4ccccc34)CS2)c1` the “activity, negative = inhibition” value was -32.2%. `CCN(CC)S(=O)(=O)c1ccc2c(c1)c(=O)c(C(=O)N1CCN(c3cccc(Cl)c3)CC1)cn2C` was tested, and the “activity, negative = inhibition” value was 2.37%. `COCCNC(=O)/C(C#N)=C/c1cccc(OCc2ccccc2)c1` was tested, and the activity, negative = inhibition was 2.45% [at 102 µM]. With `CCOC(=O)c1ccc(NC(=O)Cn2c(=O)cc(C)c3c(C)nn(-c4cccc(F)c4)c32)cc1` the “activity, negative = inhibition” value was 11.2%. With `CC1(C)O[C@@H]2[C@H](O1)[C@@H](COS(=O)(=O)O)O[C@H]2n1cnc2c(=O)[nH]cnc21` the activity, negative = inhibition was 9.85% [at 2.33 µM]. With `CCC(CC)c1nnc(NC(=O)C2CCN(C(=O)c3ccco3)CC2)s1` the Potency was 3.98 µM (active). In the case of `Cc1ccc(S(=O)(=O)c2cn(Cc3ccccc3)c3cc(N4CCCC4)c(F)cc3c2=O)c(C)c1`, the “activity, negative = inhibition” value is reported as -8.52%. For `O=C(Nc1cccc(Br)c1)c1ccc2snnc2c1`, the “activity, negative = inhibition” value was 6.13% [at 102 µM]. With `COc1ccc(/C=C(\NC(=O)c2ccccc2)C(=O)NCCN2CCOCC2)cc1OC` the activity, negative = inhibition was 11.3% [at 102 µM]. With `CCN(CC)CCN(C(=O)c1ccc(N2C(=O)CCC2=O)cc1)c1nc2cc3c(cc2s1)OCO3` the Potency was 35.5 µM (active). In the case of `CC/C(=N\NC(=O)c1c(C)nc2ccccn12)c1ccc(Cl)cc1`, the “activity, negative = inhibition” value is reported as 15.2% [at 102 µM]. For `CCCCOc1ccc(-c2ncc(C(=O)OCC)c(N)n2)cc1`, the “activity, negative = inhibition” value was 6.88% [at 12.7 µM]. `Cc1cc(NC(=O)CCN2CCN(Cc3ccccc3)CC2)ccc1Br` was tested, and the Potency was 44.7 µM (active). For `O=S1(=O)CCN2C(=N1)SC1=C2CCN(Cc2ccccc2)C1`, the Potency was 20 µM (active). For `Cc1ccc(S(=O)(=O)N2CCCCC2)cc1C(=O)N1CCN(CCO)CC1`, the Potency was 11.2 µM (active). With `Cc1c(-c2cccc(NC(=O)C(C)(C)C)c2)nc2ncccn12` the “activity, negative = inhibition” value was 9.24%. In the case of `COc1cc(C(=O)Nc2ccc(OCc3cc(=O)n4cc(C)sc4n3)cc2)cc(OC)c1OC`, the “activity, negative = inhibition” value is reported as -3.43%. With `Cc1cccc(S(=O)(=O)N2CN(CC3CCCO3)c3nc4ccccc4nc32)c1` (stereo unspecified) the Potency was 50.1 µM (active). In the case of `O=C(OCc1ccc([N+](=O)[O-])cc1)c1ccccn1`, the “activity, negative = inhibition” value is reported as -29.9% [at 102 µM]. In the case of `CN(CC(=O)Nc1cccc(C(F)(F)F)c1)S(=O)(=O)c1cccs1`, the “activity, negative = inhibition” value is reported as -7.08%. For `O=C(CSc1nc2ccc([N+](=O)[O-])cc2[nH]1)c1ccc(Cl)cc1`, the Potency was 5.01 µM (active). For `CCOc1ccccc1N(C)C(=O)c1cc2c(s1)-c1ccccc1OC2`, the “activity, negative = inhibition” value was 19.4%. `Cc1cccc(C(=O)NCCCN(C)CCCNC(=O)c2cccc(C)c2)c1` was tested, and the “activity, negative = inhibition” value was 10.2%. For `CN(C)c1ccc(/C=N\S(=O)(=O)c2ccccc2)cc1`, the “activity, negative = inhibition” value was -28.2%. With `Cc1nc(N2CCOCC2)c2c(C(=O)NCc3cccc(Cl)c3)c(C)oc2n1` the “activity, negative = inhibition” value was -4.17%. `COc1ccc(S(=O)(=O)NCCCCOc2ccc(Cl)cc2)cc1` was tested, and the “activity, negative = inhibition” value was 21.3% [at 2.33 µM].

Source: PubChem BioAssay AID504332 (National Center for Advancing Translational Sciences (NCATS), 2011)
% is scaled to controls: 0 for no effect and ±100 for the full control effect; potency is read from the fitted curve at half-maximal effect.
Also: nearly all actives have a fitted effect of over 75% in size.
